PubChem BioAssay (NCATS)
Results filed as inconclusive are left out. Activity calls are given as the source filed them. Calls come from the whole dose curve; as a rule, active = well fitted cell-killing curve with a large enough effect; inconclusive = small, poorly fitted or top-dose-only effect, or effect the other way; inactive = flat fitted curve, though single readings scatter.

Test system: Tov-21-G
Assay: Primary qHTS to identify gynecologic anti-cancer compounds using libraries of approved drugs and bioactive compounds (AID 1345084); note: nearly all actives have a fitted effect of over 55% in size
Details: Gynecologic cancer cell panel viability, ATPlite luminescence, 48 h; series mostly up to 57.5 µM; activity change, negative = cytotoxicity: at the top concentration
Outline: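 Luminescence from the ATPlite ATP-monitoring reagent indicates viable cell number; lower signal means cytotoxicity. Cells received compound 16 h after seeding and were exposed for 48 h across five concentrations.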
% is set by controls: 0 for no effect and ±100 for the full control effect; potency is the fitted concentration of half-maximal effect.

Structure (SMILES)	activity change, negative = cytotoxicity	Potency
Fc1ccc(CN2CCC(Nc3ccc(C(F)(F)F)nn3)CC2)cc1F	3.98% (inactive)	–
Cc1nc(N2CCN(C(=O)c3ccco3)CC2)c2c3c(sc2n1)CCCC3	7.49% (inactive)	–
CC(F)(F)CN1CCOc2c(nn(-c3ccccc3Cl)c2-c2ccc(Cl)cc2)C1=O	2.31% (inactive)	–
CN1CCC(NC(=O)c2cc(-c3c(O)cc(O)cc3Oc3ccc([N+](=O)[O-])cc3)on2)CC1	–	0.562 µM (active)
OC1CCC(Nc2nc(-c3ccccc3)nc3[nH]ccc23)CC1 (centres undefined)	11.9% (inactive)	–
COC(=O)CC1OC(C)C2=C(O)c3c(O)cccc3C(=O)C23OC13 (centres undefined)	–	6.31 µM (active)
Cn1ncc(Cl)c1-c1cc(C(=O)N[C@H](CN)Cc2ccc(F)c(F)c2)sc1Cl	–	0.891 µM (active)
CCC(C)CC(=O)OC1C(=O)C(CO)=CC(O)C1C(C)C (centres undefined)	–	25.1 µM (active)
Nc1ncnc2c1nc(Cl)n2C1OC2COP(=O)(O)OC2C1O (centres undefined)	–	8.91 µM (active)
COc1ccc(C[C@H]2COC(=O)[C@@H]2Cc2ccc(O[C@@H]3O[C@H](CO)[C@@H](O)[C@H](O)[C@H]3O)c(OC)c2)cc1OC	-4.24% [at 25.3 µM] (inactive)	–
O=C(C1CCCCC1)N(CCN1CCN(c2ccccc2O)CC1)c1ccccn1	4.41% (inactive)	–
C/C1=C\[C@@H](C)C[C@@H](C)[C@@H](Cc2cnco2)OC(=O)/C(C)=C/[C@@H](C)C[C@@H](C)[C@@H](Cc2cnco2)OC1=O	-29.7% [at 25.3 µM] (inactive)	–
CC(C)c1ccc(NC(=O)c2cccs2)c(-c2nc3ccccc3[nH]c2=O)c1	-9.63% (inactive)	–
C=C[C@@]1(C)CCC2C(=CCC3[C@]2(C)CCC[C@@]3(C)C(=O)O)C1 (some centres undefined)	-16.2% (inactive)	–
CCCSc1nc(N[C@@H]2C[C@H]2c2ccc(F)c(F)c2)c2nnn([C@@H]3C[C@H](OCCO)[C@@H](O)[C@H]3O)c2n1	0.125% (inactive)	–
FC(F)(F)c1ccccc1-c1cc(C(F)(F)F)c2nc(C3=NOC4(CCCCC4)C3)[nH]c2c1	26.4% (inactive)	–
Cc1cc(OCCCS(C)(=O)=O)cc(C)c1-c1cccc(COc2ccc(C3=CC(=O)NS3=O)cc2)c1 (centres undefined)	10.2% (inactive)	–
Cc1sc2c(c1C)C(c1ccc(Cl)cc1)=N[C@H](CC(=O)NCCCCNC(=O)COc1cccc3c1C(=O)N([C@H]1CCC(=O)NC1=O)C3=O)c1nnc(C)n1-2	–	1.78 µM (active)
CCCn1ncc(CN2CCCC(C(=O)c3cccc(OC(C)C)c3)C2)c1C (centres undefined)	-9.29% (inactive)	–
Cn1ncnc1[C@H]1c2n[nH]c(=O)c3cc(F)cc(c23)N[C@@H]1c1ccc(F)cc1	-27.3% [at 25.3 µM] (inactive)	–
CC(C)(O)C1Cc2c(ccc(C(=O)CCc3ccccc3)c2O)O1 (centres undefined)	–	12.6 µM (active)
Nc1nc2c(ncn2C2OC3COP(=O)(O)OC3C2O)c(=O)[nH]1 (centres undefined)	8.58% (inactive)	–
CC1(C)SCCN(S(=O)(=O)c2ccc(Oc3ccncc3)cc2)[C@H]1C(=O)NO	-1.24% (inactive)	–
CC(O)(C(=O)C1CC1(CO)COC1OC(CO)C(O)C(O)C1O)C1C(O)CC2C3CC=C4CC(O)CC(O)C4(C)C3C(O)CC21C (centres undefined)	–	0.562 µM (active)
